Test [1] can be described thus: qHTS of pediatric cancer cell lines to identify multiple opportunities for drug repurposing: Primary screen for Saos-2 cells (AID 1347097). Note: nearly all actives have a fitted effect of over 40% in size. Note: potency is the fitted concentration of half-maximal effect. In short, it runs like this:
(§1)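 Viability was measured as metabolically active cells after 48 hours of treatment, read by CellTiter-Glo luminescence. Compounds were tested at multiple final concentrations, giving concentration-response curves.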
On the technique in general: qHTS replaces the single test concentration by a dilution series.

Test [2] is described as follows: qHTS of pediatric cancer cell lines to identify multiple opportunities for drug repurposing: Primary screen for SK-N-SH cells (AID 1347098). Note: nearly all actives have a fitted effect of over 65% in size. Note: potency is the fitted concentration of half-maximal effect. In short, it runs like this: (§2)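 Cells (500-1,000/well) rested 5 h, then received compounds for 48 h; metabolically active cells were measured by CellTiter-Glo luminescence. Final concentrations spanned up to 46 µM (MIPE, 11-point) or 0.59 nM-46 µM (NPC, 8-point) in primary screens, 11-point in follow-ups.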

The nature of test [3]: qHTS of pediatric cancer cell lines to identify multiple opportunities for drug repurposing: Primary screen for NB1643 cells (AID 1347099). Note: nearly all actives have a fitted effect of over 50% in size. Note: potency is the fitted concentration of half-maximal effect. In short, it runs like this:
as §1

Test [4] can be described thus: qHTS of pediatric cancer cell lines to identify multiple opportunities for drug repurposing: Primary screen for BT-12 cells (AID 1347101). Note: nearly all actives have a fitted effect of over 25% in size. Note: potency is the fitted concentration of half-maximal effect. The gist of the method:
as §2

Test [5] can be described thus: qHTS of pediatric cancer cell lines to identify multiple opportunities for drug repurposing: Primary screen for Rh18 cells (AID 1347102). Note: nearly all actives have a fitted effect of over 65% in size. Note: potency is the fitted concentration of half-maximal effect. In short, it runs like this:
(§3)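 Cells (500-1,000/well) in growth media were settled 5 h at 37 degrees C, then given compounds for 48 h. Viability was read as CellTiter-Glo luminescence. Primary runs used MIPE at 11 points (0.78 nM-46 µM) and NPC at 8 points (0.59 nM-46 µM); follow-ups used 11 points.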

Test [6] in a line: qHTS of pediatric cancer cell lines to identify multiple opportunities for drug repurposing: Primary screen for OHS-50 cells (AID 1347103). Note: nearly all actives have a fitted effect of over 40% in size. Note: potency is the fitted concentration of half-maximal effect. In short, it runs like this: as §2
Test [7] in a line: qHTS of pediatric cancer cell lines to identify multiple opportunities for drug repurposing: Primary screen for control Hh wild type fibroblast cells (AID 1347106).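 Note: series mostly up to about 46 µM; a drop in luminescence marks cytotoxicity and a rise apparent proliferation; nearly all actives have a fitted effect of over 55% in size.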 In short, it runs like this:
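Viability after 48 h compound treatment at 37C, 500-1,000 cells/well, read as ATP luminescence with CellTiter-Glo. Primary screens used 11-point (MIPE, 0.78 nM-46 µM) or 8-point (NPC, 0.59 nM-46 µM) final concentrations; follow-up screens used 11-point dilutions.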

A short description of test [8]: qHTS of pediatric cancer cell lines to identify multiple opportunities for drug repurposing: Primary screen for LAN-5 cells (AID 1347100). Note: potency is the fitted concentration of half-maximal effect. In short, it runs like this:
as §3

Test [9] can be described thus: qHTS of pediatric cancer cell lines to identify multiple opportunities for drug repurposing: Primary screen for RD cells (AID 1347104). Note: nearly all actives have a fitted effect of over 55% in size. Note: potency is the fitted concentration of half-maximal effect. The gist of the method:
as §1

Test [10] can be described thus: qHTS of pediatric cancer cell lines to identify multiple opportunities for drug repurposing: Primary screen for MG 63 (6-TG R) cells (AID 1347105). Note: nearly all actives have a fitted effect of over 50% in size. Note: potency is the fitted concentration of half-maximal effect. The gist of the method:
as §1

Results filed as inconclusive are left out. Activity calls are given as the source filed them. Calls come from the whole dose curve; as a rule, active = well fitted curve in the direction sought with a large enough effect; inconclusive = small, poorly fitted or top-dose-only effect, or another doubt; inactive = no such curve, though single readings can be large; an effect the other way counts as inactive or inconclusive.

`C[C@H](CCC(=O)O)[C@H]1CC[C@H]2[C@H]3[C@@H](CC[C@]12C)[C@@]1(C)CC[C@@H](O)C[C@H]1C[C@@H]3O`: the Potency entry in [1], in test [2], in test [3], in [4], in test [5] and in test [6] was “inactive” each time. Besides, the Potency result in [7] was “inactive”.

`NC(=O)c1ncn([C@@H]2O[C@H](CO)[C@@H](O)[C@@H]2O)n1`: the Potency entry in test [1], in test [2], in [3], in [8], in test [5] and in test [6] was “inactive” each time. The Potency entry in test [9], in [10] and in test [7] was “inactive” in each case.

`N=C1SC(=Cc2ccc(-c3ccc4c(c3)C(=O)NC4=O)o2)C(=O)N1c1ccc(Br)cc1`: the Potency entry in [1], in [2], in [4], in test [5], in [9] and in [10] was “inactive” in each case. Also, the Potency entry in [7] was “inactive”.

For the compound `O=S(=O)(NCCNCC=Cc1ccc(Br)cc1)c1cccc2cnccc12`, the Potency was 16.6 µM (active) in [1]; 19.2 µM (active) in test [2]; 20.9 µM (active) in test [8]; 21.7 µM (active) in [4]; 7.69 µM (active) in test [6]; 14.8 µM (active) in test [10]. In addition, the Potency result in [7] was “inactive”.

As to `Cc1ccc(NC(=O)Nc2cc(C(F)(F)F)ccc2F)cc1Nc1ccc2c(c1)NC(=O)C2=Cc1ccc[nH]1`, the Potency in [1] was 20.9 µM (active); in [2] it was 30.4 µM (active); in test [3] it was 11.8 µM (active); in [6] it was 27.3 µM (active); in test [9], 18.7 µM (active); in test [10] it was 18.7 µM (active). Moreover, the Potency entry in [7] was “inactive”.

For `C=CC[N+]1([C@H]2C[C@H]3[C@@H]4CC[C@H]5C[C@H](O)[C@@H](N6CCOCC6)C[C@]5(C)[C@@H]4CC[C@]3(C)[C@H]2OC(C)=O)CCCC1`, the Potency entry in test [1], in test [2], in test [8], in test [5], in test [6] and in test [10] was “inactive” throughout. Further, the Potency entry in test [7] was “inactive”.

Take `NC(N)=Nc1nc(CSCCC(N)=NS(N)(=O)=O)cs1`: the Potency entry in test [1], in test [4], in [5], in test [10] and in test [7] was “inactive” throughout. Also, the figures for the Potency in test [2] and in test [3] were 19.2 µM (active) and 8.33 µM (active), respectively.

For the compound `CC[C@H]1OC(=O)[C@H](C)[C@@H](O[C@H]2C[C@@](C)(OC)[C@@H](O)[C@H](C)O2)[C@H](C)[C@@H](O[C@@H]2O[C@H](C)C[C@H](N(C)C)[C@H]2O)[C@](C)(O)C[C@H](C)C(=NOCOCCOC)[C@H](C)[C@@H](O)[C@]1(C)O`, the Potency result in test [1], in test [8], in [4], in test [5], in test [9] and in [10] was “inactive” each time. In addition, in [7], the Potency result was “inactive”. For the same compound, the Potency in test [2] was 30.4 µM (active).

`CN(C)CCOc1ccc(-c2nc(-c3ccc4c(c3)CCC4=NO)c(-c3ccncc3)[nH]2)cc1`: the Potency in test [1] is 23.5 µM (active); in [2], 24.1 µM (active); in test [3] it was 20.9 µM (active); in test [4], 27.3 µM (active); in test [5], 23.5 µM (active); in test [9], 18.7 µM (active).

`Cc1c(C(=O)Nc2ccc(N3C[C@@H](C)O[C@@H](C)C3)nc2)cccc1-c1ccc(OC(F)(F)F)cc1`: the Potency in [1] was 18.7 µM (active); in test [2] it was 3.41 µM (active); in test [4], 13.7 µM (active); in [6], 19.3 µM (active); in [10], 23.5 µM (active). In test [7], the Potency result was “inactive”.

As for `c1ccc(-c2oc3ncnc(NC[C@@H]4CCCO4)c3c2-c2ccccc2)cc1`, the Potency in test [1] was 29.6 µM (active); in [2] it was 24.1 µM (active); in [3], 2.64 µM (active); in test [8] it was 18.7 µM (active); in test [6], 27.3 µM (active); in test [9], 29.6 µM (active). Also, the Potency entry in test [7] is “inactive”.

For the compound `CCCCC[C@H](O)C=C[C@H]1[C@H](O)CC(=O)[C@H]1CCCCCCC(=O)O`, the Potency entry in test [1], in [2], in [5], in test [6], in test [10] and in test [7] was “inactive” each time.

Turning to `COc1ccc2ccc(=O)oc2c1CC=C(C)C`, the Potency in test [1] is 18.7 µM (active); in test [8], 29.6 µM (active); in [4], 24.3 µM (active). The Potency result in test [2] and in test [7] was “inactive” in each case.

Consider `CN1C(=O)C[C@H](C(=O)N[C@@H](Cc2cnc[nH]2)C(=O)N2CCC[C@@H]2C(N)=O)NC1=O`, for which the Potency result in test [1], in [2], in test [6], in [10] and in test [7] was “inactive” in each case. For the same compound, the Potency in [8] is 20.9 µM (active).

`Cc1cc2c(cc1C1(c3ccc(C(=O)O)cn3)CC1)C(C)(C)CCC2(C)C`: the Potency result in [1], in test [2], in [3], in [8], in test [5] and in [10] was “inactive” each time. Moreover, in test [7], the Potency entry was “inactive”.

As to `CC(C)n1c(C=C[C@H](O)C[C@H](O)CC(=O)O)c(-c2ccc(F)cc2)c2ccccc21`, the Potency in test [1] is 1.87 µM (active); in test [2], 6.81 µM (active); in [5], 5.9 µM (active); in [6], 4.32 µM (active); in test [10], 1.48 µM (active). The Potency entry in test [8] was “inactive”.

With `C=CCc1cccc(C=NNC(=O)CN2CCN(Cc3ccccc3)CC2)c1O`, the Potency is 5.9 µM (active) in [1]; 9.61 µM (active) in test [2]; 24.3 µM (active) in [4]; 7.69 µM (active) in test [6]; 16.6 µM (active) in [9]; 18.7 µM (active) in [10]. The Potency entry in test [7] was “inactive”.

With `Cn1cnc(-c2cc3nccc(Oc4ccc(NC(=S)NC(=O)Cc5ccccc5)cc4F)c3s2)c1`, the Potency was 16.6 µM (active) in test [1], 21.5 µM (active) in [2], 16.6 µM (active) in test [3] and 16.6 µM (active) in test [8]. The Potency entry in [7] was “inactive”.

Turning to `CC(C)C[C@@H](N)[C@H](O)C(=O)N[C@H](C(=O)N[C@H](C(=O)N[C@@H](CC(=O)O)C(=O)O)C(C)C)C(C)C`, the Potency result in test [1], in [8], in test [4], in [5], in test [6] and in [9] was “inactive” each time. The Potency entry in [10] and in test [7] was “inactive” each time. The Potency in [2] was 24.1 µM (active).

In the case of `COc1ccc(-c2cc3nccn3c(Nc3ncccc3C(N)=O)n2)cc1OC`, the Potency was 1.05 µM (active) in test [1], 2.35 µM (active) in [3] and 1.48 µM (active) in test [8]. The Potency entry in test [5], in test [10] and in test [7] was “inactive” in each case.

As for `Cc1cccc(-c2[nH]c(C(C)(C)C)nc2-c2ccc3c(c2)OCO3)n1`, the Potency in test [1] was 0.418 µM (active); in [3] it was 11.8 µM (active); in test [8] it was 4.18 µM (active); in test [4], 7.69 µM (active); in [6], 2.73 µM (active); in test [9], 9.35 µM (active). For the same compound, the Potency entry in test [5] and in [10] was “inactive” each time.

Values taken from PubChem BioAssay (NCATS).
